These results are taken from PubChem BioAssay (Tox21).

Results filed as inconclusive are left out. Entries that show only a call come without a potency. Active and inactive are the calls of the source. Calls come from the whole dose curve; as a rule, active = well fitted cell-killing curve with a large enough effect in the repeat runs; inconclusive = weak or mixed curves; inactive = no such curve, though single readings can be large or run the other way.
Potency is the fitted concentration of half-maximal effect.

This assay in a line: qHTS assay to identify small molecule agonists of the peroxisome proliferator-activated receptor delta (PPARd) signaling pathway - cell viability counter screen (AID 743211). Note: nearly all actives have a fitted effect of over 55% in size. Particulars: PPARd-bla HEK293H viability, CellTiter-Glo luminescence, 17 h; series mostly up to 62.6 µM. The source says:
U.S. Tox21 Program National Center for Advancing Translational Sciences [NCATS] NIH Chemical Genomics Center [NCGC] U.S. Environmental Protection Agency [EPA] National Institutes of Environmental Health Sciences [NIEHS] National Toxicology Program [NTP] U.S. Food and Drug Administration [FDA] Tox21 Assay Overview: The peroxisome proliferator-activated receptors (PPARs) are lipid-activated transcription factors of the nuclear receptor superfamily with three distinct subtypes namely PPAR alpha, PPAR delta (PPARd) and PPAR gamma. All these subtypes heterodimerizes with Retinoid X receptor (RXR) and have different physiological functions. […] To identify the compounds that activate PPAR-delta signaling, GeneBLAzer PPAR delta UAS-bla HEK293H cell line (Invitrogen, Carlsbad, CA, USA) containing a beta-lactamase reporter gene under the control of an Upstream Activator Sequence (UAS) was used to screen the Tox21 compound library. The cytotoxicity of the Tox21 compound library against the PPARd-bla cell line was tested in parallel by measuring the cell viability using CellTiter-Glo assay (Promega, Madison, WI) in the same wells.
Tox21 Assay Protocol Summary: PPARd-bla cells were dispensed at 3000 cells/6uL/well in 1536-well black wall/clear bottom plates using a Multidrop Combi (Thermo Fisher Scientific, Waltham, MA) dispenser. After the assay plates were incubated at 37 C and 5% CO2 for 5 h, 23 nL of compounds dissolved in DMSO, positive controls or DMSO only was transferred to the assay plate by a Pintool station (Kalypsys, San Diego, CA). The assay plates were incubated at 37C for 17 h. After 1 uL of LiveBLAzerTM B/G FRET substrate was added using a Bioraptr Flying Reagent Dispenser (FRD) workstation (Beckman Coulter, Indianapolis, IN, USA), the plates were incubated at room temperature for 2 h, and fluorescence intensity was measured by an Envision plate reader (PerkinElmer, Shelton, CT). For cell viability readout that measures cytotoxicity, 3 ul/well of CellTiter-Glo reagent was added into the assay plates using a Bioraptr FRD. After 30 min incubation at room temperature, the luminescence intensity in the plates was measured using a ViewLux plate reader (PerkinElmer).
On the technique in general: qHTS replaces the single test concentration by a dilution series.
For the compound `OC(c1ccc(Cl)cc1)(c1ccc(Cl)cc1)c1cccnc1`, the Potency is 54.9 µM (active). To `CO/N=C(/C(=O)OC)c1ccccc1COc1ccccc1C` belongs “inactive”; to `Clc1cc(C(Cl)(Cl)Cl)cnc1Cl`, “inactive”.

Regarding `ClCc1cccc(Cl)c1`, the Potency entry was “inactive”. Under `COC(=O)C(C)N(C(=O)Cc1ccccc1)c1c(C)cccc1C` (stereo not given) stands “inactive”; under `Cn1sc(Cl)cc1=O`, “inactive”; under `[O-][Cl+]O`, “inactive”. To `CC1C(=O)C[C@]2(C(C)C)C[C@H]12` (stereo not given in full) belongs “inactive”; to `Cc1c(F)c(F)c(COC(=O)C2C(/C=C(\Cl)C(F)(F)F)C2(C)C)c(F)c1F` (stereo not given), “inactive”. As for `Cn1cc[n+](C)c1` (tested in a mixture with another compound), the Potency result is “inactive”. For `CCCN(CCCl)c1c([N+](=O)[O-])cc(C(F)(F)F)cc1[N+](=O)[O-]`, the Potency result is “inactive”. To `COCC(C)N(C(=O)CCl)c1c(C)csc1C` (stereo not given) belongs “inactive”; to `O=C(O)c1ccccc1C(=O)Nc1cccc2ccccc12`, “inactive”; to `COc1c(C(C)(C)C)cc([N+](=O)[O-])c(C)c1[N+](=O)[O-]`, “inactive”. To `C[C@H]1CNCCc2ccc(Cl)cc21` belongs “inactive”; to `CCCCCC[N+](=O)[O-]`, “inactive”. To `CCc1ccc(C(=O)NN(C(=O)c2cc(C)cc(C)c2)C(C)(C)C)cc1` belongs “inactive”; to `BrCCCCBr`, “inactive”; to `CC(C)(CCl)C(=O)Cl`, “inactive”. Turning to `COc1nn(CSP(=S)(OC)OC)c(=O)s1`, the Potency result was “inactive”.

As to `O=C(Nc1ccccc1)Nc1ccnc(Cl)c1`, the Potency entry was “inactive”. To `CCCCCCCCCC(=O)O[C@H]1CC[C@H]2[C@@H]3CCC4=CC(=O)CC[C@@H]4[C@H]3CC[C@]12C` belongs “inactive”; to `Clc1ccc(C2(Cn3cncn3)CC(Br)CO2)c(Cl)c1` (stereo not given), “inactive”. Under `C=C(C#N)CCC#N` stands “inactive”; under `COC(=O)C(Br)CBr` (stereo not given), “inactive”. To `CCC(COC(=O)c1cc(OC)c(OC)c(OC)c1)(c1ccccc1)N(C)C` (stereo not given) belongs “inactive”; to `O=[N+]([O-])C(Br)(CO)CO`, “inactive”; to `CCOP(=O)(OCC)SCCSCC`, “inactive”. In the case of `CC1(C)[C@H](C=C(Cl)Cl)[C@@H]1C(=O)O[C@@H](C#N)c1cccc(Oc2ccccc2)c1`, the Potency entry is “inactive”. To `Cc1ccccc1C(=O)Nc1cccc(OC(C)C)c1` belongs “inactive”; to `CCOC(=O)COc1cc(-c2nn(C)c(OC(F)F)c2Cl)c(F)cc1Cl`, “inactive”; to `Cc1cc(=O)[nH]o1`, “inactive”. Under `COCCOCCO` stands “inactive”; under `CCOP(=S)(Oc1ccc([N+](=O)[O-])cc1)c1ccccc1` (stereo not given), “inactive”. Under `CC(C)(OO)c1ccccc1` stands “inactive”; under `CCCCNP(N)(N)=S`, “inactive”. Regarding `CC(=O)c1cc2c(cc1C)C(C)(C)C(C)CC2(C)C` (stereo not given), the Potency entry is “inactive”. Under `CCCCN=C=O` stands “inactive”; under `CC1Sc2c(C(=O)O)c(=O)c3cc(F)c(N4CCNCC4)cc3n21` (stereo not given), “inactive”. To `C=COC(C)=O` belongs “inactive”.
